# Article PMC5540273 (PLoS ONE, 2017)
# Read-outs that look alike come from different tables or passages of the source.
# Columns and labels:
# PIP5K1A = settings: concentration: 1 μM, replicates: in singlicate; n = 1
# PIP5K1C = settings: concentration: 1 μM, replicates: in singlicate; n = 1
# PIP5K2B = settings: concentration: 1 μM, replicates: in singlicate; n = 1
# PIP5K2C = tested on: T1, PIP5K2C; settings: concentration: 1 μM, replicates: in singlicate; n = 1
# T1 construct: gene PIP4K2C
# PKAC-alpha = tested on: T2, PKAC-alpha; settings: n = 1
# T2 construct: gene PRKACA
# PKAC-beta = tested on: T3, PKAC-beta; settings: n = 1
# T3 construct: gene PRKACB
# PKMYT1 = settings: concentration: 1 μM, replicates: in singlicate; n = 1
# PKN1 = settings: n = 1
# PKN2 = settings: concentration: 1 μM, replicates: in singlicate; n = 1
# PLK1 = settings: concentration: 1 μM, replicates: in singlicate; n = 1
# PLK2 = settings: concentration: 1 μM, replicates: in singlicate; n = 1
# PLK3 = settings: concentration: 1 μM, replicates: in singlicate; n = 1
# PLK4 = settings: concentration: 1 μM, replicates: in singlicate; n = 1
# PRKCD = settings: n = 1
# PRKCE = settings: concentration: 1 μM, replicates: in singlicate; n = 1
# PRKCH = settings: concentration: 1 μM, replicates: in singlicate; n = 1
# PRKCI = settings: n = 1
# PRKCQ = settings: concentration: 1 μM, replicates: in singlicate; n = 1
# PRKD1 = settings: concentration: 1 μM, replicates: in singlicate; n = 1
# PRKD2 = settings: concentration: 1 μM, replicates: in singlicate; n = 1
# [1] = concentration: 1 μM, replicates: in singlicate
# 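Further: KINOMEscan kinase panel screen.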
smiles,measurement,setting,value
CCS(=O)(=O)c1ccc(OC)c(Nc2nccc(-c3c(-c4cccc(NC(=O)c5c(F)cccc5F)c4)nn4ncccc34)n2)c1 [GSK326180],%Inh,PIP5K1A,0%
same,%Inh,PIP5K1C,8%
same,%Inh,PIP5K2B,0%
same,%Inh,PIP5K2C,40%
same,%Inh,PKAC-alpha; [1],0%
same,%Inh,PKAC-beta; [1],0%
same,%Inh,PKMYT1,0%
same,%Inh,PKN1; [1],0%
same,%Inh,PKN2,0%
same,%Inh,PLK1,0%
same,%Inh,PLK2,0%
same,%Inh,PLK3,5%
same,%Inh,PLK4,16%
same,%Inh,PRKCD; [1],0%
same,%Inh,PRKCE,12%
same,%Inh,PRKCH,18%
same,%Inh,PRKCI; [1],16%
same,%Inh,PRKCQ,27%
same,%Inh,PRKD1,0%
same,%Inh,PRKD2,9%
CCn1c(-c2nonc2N)nc2c(C#CC(C)(C)O)ncc(OCCCCN)c21.O=C(O)C(F)(F)F.O=C(O)C(F)(F)F [GSK507274],%Inh,PIP5K1A,26%
same,%Inh,PIP5K1C,0%
same,%Inh,PIP5K2B,6%
same,%Inh,PIP5K2C,0%
same,%Inh,PKAC-alpha; 1 µM,92.5%
same,%Inh,PKAC-beta; 1 µM,95.6%
same,%Inh,PKMYT1,0%
same,%Inh,PKN1; 1 µM,5%
same,%Inh,PKN2,0%
same,%Inh,PLK1,5%
same,%Inh,PLK2,0%
same,%Inh,PLK3,0%
same,%Inh,PLK4,0%
same,%Inh,PRKCD; 1 µM,91%
same,%Inh,PRKCE,98%
same,%Inh,PRKCH,97.7%
same,%Inh,PRKCI; 1 µM,78%
same,%Inh,PRKCQ,86%
same,%Inh,PRKD1,29%
same,%Inh,PRKD2,23%
Cn1cc(-c2[nH]c3cc(NC(=O)[C@H](N)C4CCCCC4)cc4c3c2C=NNC4=O)cn1,%Inh,PIP5K1A,33%
same,%Inh,PIP5K1C,52%
same,%Inh,PIP5K2B,82%
same,%Inh,PIP5K2C,41%
same,%Inh,PKAC-alpha; [1],70%
same,%Inh,PKAC-beta; [1],63%
same,%Inh,PKMYT1,2%
same,%Inh,PKN1; [1],88%
same,%Inh,PKN2,90.5%
same,%Inh,PLK1,0%
same,%Inh,PLK2,68%
same,%Inh,PLK3,36%
same,%Inh,PLK4,99.9%
same,%Inh,PRKCD; [1],45%
same,%Inh,PRKCE,79%
same,%Inh,PRKCH,53%
same,%Inh,PRKCI; [1],59%
same,%Inh,PRKCQ,78%
same,%Inh,PRKD1,0%
same,%Inh,PRKD2,0%
Cn1cc(-c2ccc3c(c2)CCN3C(=O)Cc2cccc(Cl)c2)c2c(N)ncnc21 [GSK2606590],%Inh,PIP5K1A,0%
same,%Inh,PIP5K1C,22%
same,%Inh,PIP5K2B,10%
same,%Inh,PIP5K2C,1%
same,%Inh,PKAC-alpha; [1],7%
same,%Inh,PKAC-beta; [1],5%
same,%Inh,PKMYT1,9%
same,%Inh,PKN1; [1],0%
same,%Inh,PKN2,0%
same,%Inh,PLK1,7%
same,%Inh,PLK2,0%
same,%Inh,PLK3,0%
same,%Inh,PLK4,6%
same,%Inh,PRKCD; [1],15%
same,%Inh,PRKCE,0%
same,%Inh,PRKCH,27%
same,%Inh,PRKCI; [1],0%
same,%Inh,PRKCQ,10%
same,%Inh,PRKD1,0%
same,%Inh,PRKD2,0%
CC(=O)N1CCN(c2ccc(Nc3nccc(-c4sc(C(C)C)nc4-c4cccc(NS(=O)(=O)c5cccc(Cl)c5)c4)n3)cn2)CC1 [GSK1660437],%Inh,PIP5K1A,0%
same,%Inh,PIP5K1C,15%
same,%Inh,PIP5K2B,15%
same,%Inh,PIP5K2C,66%
same,%Inh,PKAC-alpha; [1],0%
same,%Inh,PKAC-beta; [1],6%
same,%Inh,PKMYT1,0%
same,%Inh,PKN1; [1],57%
same,%Inh,PKN2,12%
same,%Inh,PLK1,0%
same,%Inh,PLK2,5%
same,%Inh,PLK3,0%
same,%Inh,PLK4,99.8%
same,%Inh,PRKCD; [1],1%
same,%Inh,PRKCE,0%
same,%Inh,PRKCH,19%
same,%Inh,PRKCI; [1],13%
same,%Inh,PRKCQ,13%
same,%Inh,PRKD1,89%
same,%Inh,PRKD2,95.3%
CCCCc1nn2ncccc2c1-c1ccnc(Nc2ccc(N3CCN(C)CC3)cc2)n1 [GW684941],%Inh,PIP5K1A,33%
same,%Inh,PIP5K1C,48%
same,%Inh,PIP5K2B,5%
same,%Inh,PIP5K2C,96.7%
same,%Inh,PKAC-alpha; [1],0%
same,%Inh,PKAC-beta; [1],8%
same,%Inh,PKMYT1,0%
same,%Inh,PKN1; [1],5%
same,%Inh,PKN2,0%
same,%Inh,PLK1,0%
same,%Inh,PLK2,0%
same,%Inh,PLK3,0%
same,%Inh,PLK4,74%
same,%Inh,PRKCD; [1],0%
same,%Inh,PRKCE,14%
same,%Inh,PRKCH,0%
same,%Inh,PRKCI; [1],17%
same,%Inh,PRKCQ,0%
same,%Inh,PRKD1,63%
same,%Inh,PRKD2,55%
O=C(O)C(F)(F)F.O=C(O)C(F)(F)F.O=c1[nH]ccc2nc(N[C@@H]3CCCNC3)nc(Nc3ccc(S(=O)(=O)N4CCOCC4)cc3)c12 [GSK2177277],%Inh,PIP5K1A,72%
same,%Inh,PIP5K1C,76%
same,%Inh,PIP5K2B,94.4%
same,%Inh,PIP5K2C,89%
same,%Inh,PKAC-alpha; [1],82%
same,%Inh,PKAC-beta; [1],86%
same,%Inh,PKMYT1,0%
same,%Inh,PKN1; [1],85%
same,%Inh,PKN2,96.1%
same,%Inh,PLK1,38%
same,%Inh,PLK2,10%
same,%Inh,PLK3,0%
same,%Inh,PLK4,98.7%
same,%Inh,PRKCD; [1],99.8%
same,%Inh,PRKCE,99.9%
same,%Inh,PRKCH,99%
same,%Inh,PRKCI; [1],95.3%
same,%Inh,PRKCQ,99.2%
same,%Inh,PRKD1,94.8%
same,%Inh,PRKD2,99.1%
c1ccc(Oc2ccc(Nc3ccnc4cc(-c5ccc(CNCCN6CCOCC6)o5)ccc34)cc2)nc1 [GW567145],%Inh,PIP5K1A,62%
same,%Inh,PIP5K1C,71%
same,%Inh,PIP5K2B,21%
same,%Inh,PIP5K2C,57%
same,%Inh,PKAC-alpha; [1],0%
same,%Inh,PKAC-beta; [1],0%
same,%Inh,PKMYT1,0%
same,%Inh,PKN1; [1],0%
same,%Inh,PKN2,0%
same,%Inh,PLK1,0%
same,%Inh,PLK2,0%
same,%Inh,PLK3,0%
same,%Inh,PLK4,43%
same,%Inh,PRKCD; [1],0%
same,%Inh,PRKCE,12%
same,%Inh,PRKCH,4%
same,%Inh,PRKCI; [1],39%
same,%Inh,PRKCQ,4%
same,%Inh,PRKD1,0%
same,%Inh,PRKD2,13%
